# Experimental data from PubChem BioAssay (Tox21).
# Results filed as inconclusive are left out. Entries that show only a call come without a potency. Values without a mark were called inactive. The source made the active and inactive calls. Unless noted, calls come from the whole dose curve; as a rule, active = well fitted curve in the direction sought with a large enough effect in the repeat runs; inconclusive = weak or mixed curves; inactive = no such curve, though single readings can be large; an effect the other way counts as inactive or inconclusive.
# Experiments:
# [1] = target: Aryl hydrocarbon receptor (Homo sapiens) (UniProt P35869); assay: qHTS assay to identify small molecule that activate the aryl hydrocarbon receptor (AhR) signaling pathway (AID 743085);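 note: HG2L7.5c1 human HepG2 liver cells with stably integrated DRE-driven firefly reporter; series mostly up to about 70 µM; nearly all actives have a fitted effect of over 15% in size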
# Procedure, shortened: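 24 h compound exposure, 37C, HepG2-derived HG2L7.5c1 cells with DRE-responsive luciferase. Readouts: fluorescence viability, then luminescence at room temperature after 30 min.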
# [2] = target: Peroxisome proliferator-activated receptor gamma (Homo sapiens) (UniProt P37231); assay: qHTS assay to identify small molecule antagonists of the peroxisome proliferator-activated receptor gamma (PPARg) signaling pathway (AID 743191; calls by dose curve; note: series mostly up to about 63 µM; nearly all actives have a fitted effect of over 30% in size)
# Procedure, shortened: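 Beta-lactamase reporter under UAS control in HEK293H PPARg-bla cells; compound treatment 17 h at 37C. Read-out: fluorescence intensity after 1 h room-temperature incubation with LiveBLAzer B/G FRET substrate.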
# [3] = qHTS assay for small molecule agonists of the antioxidant response element (ARE) signaling pathway (AID 743202; active = well fitted activation curve with a large enough effect in the signal ratio in the repeat runs, not every such curve was filed as active; the % refers to the signal ratio; note: potency is the fitted concentration of half-maximal effect)
# Procedure, shortened: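 Quantitative high-throughput format in HepG2 cells bearing an integrated ARE-beta-lactamase reporter. Compound exposure lasted 16 h at 37 C, and fluorescence was read 2 h after adding LiveBLAzer B/G substrate at room temperature.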
# [4] = qHTS assay for small molecule agonists of the antioxidant response element (ARE) signaling pathway - cell viability counter screen (AID 743203; calls by dose curve; note: nearly all actives have a fitted effect of over 55% in size)
# Procedure, shortened: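 CellSensor ARE-bla HepG2 cells, 2,000 per well, rested 5 hrs at 37C/5% CO2, then exposed to compound in DMSO for 16 hrs; viability read as CellTiter-Glo luminescence after 30 min at room temperature, in the reporter wells.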
# [5] = qHTS assay for small molecule activators of the heat shock response signaling pathway - cell viability counter screen (AID 743209); note: nearly all actives have a fitted effect of over 50% in size
# Procedure, shortened: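 CellSensor HSE-bla HeLa cells, plated overnight at 37 C/5% CO2, were exposed to compounds in DMSO for 5 h at 37 C. Viability was then read in the same wells by CellTiter-Glo luminescence after 30 min at room temperature.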
# [6] = qHTS assay for small molecule activators of the heat shock response signaling pathway (AID 743210; active = well fitted activation curve with a large enough effect in the signal ratio in the repeat runs, with a control signal flat, not every such curve was filed as active; the % refers to the signal ratio;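 note: HeLa cells with beta-lactamase reporter driven by heat shock elements; series mostly up to about 63 µM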)
# Procedure, shortened: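 HeLa HSE-bla cells, overnight plating; cpd in DMSO 5 h, 37 C; LiveBLAzer B/G FRET substrate 2.5 h RT; fluorescence intensity read.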
# [7] = target: Peroxisome proliferator-activated receptor delta (Homo sapiens) (UniProt Q03181); assay: qHTS assay to identify small molecule agonists of the peroxisome proliferator-activated receptor delta (PPARd) signaling pathway (AID 743212; calls by dose curve)
# Procedure, shortened: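 HEK293H PPARd-bla cells; 5 h preincubation 37 C/5% CO2; compound (DMSO) 37 C; LiveBLAzer B/G FRET substrate 2 h RT; fluorescence intensity.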
# [8] = qHTS assay to identify small molecule antagonists of the peroxisome proliferator-activated receptor delta (PPARd) signaling pathway - cell viability counter screen (AID 743213); note: nearly all actives have a fitted effect of over 50% in size
# Procedure, shortened: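 Cytotoxicity counter screen: CellTiter-Glo luminescence read 30 min after addition, in the same wells as the reporter assay. There, PPARd UAS-bla HEK293H cells (3000/well) were treated 17 h at 37 C with compound and 300 nM L165041.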
# [9] = target: Peroxisome proliferator-activated receptor delta (Homo sapiens) (UniProt Q03181); assay: qHTS assay to identify small molecule antagonists of the peroxisome proliferator-activated receptor delta (PPARd) signaling pathway (AID 743215; active = well fitted inhibition curve with a large enough effect in the signal ratio in the repeat runs, not every such curve was filed as active; the % refers to the signal ratio;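 note: cells stimulated with agonist L165041 at 300 nM final during compound exposure; series mostly up to about 62 µM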)
# Procedure, shortened: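 PPARd UAS-bla HEK293H cells were pre-incubated 5 h at 37 C, then given test compounds in DMSO plus agonist L165041 (300 nM final). After 17 h at 37 C, beta-lactamase FRET substrate was added; fluorescence read after 2 h at room temperature.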
# [10] = target: Bile acid receptor (Homo sapiens) (UniProt Q96RI1); assay: qHTS assay to identify small molecule antagonists of the farnesoid-X-receptor (FXR) signaling pathway (AID 743217; active = well fitted inhibition curve with a large enough effect in the signal ratio in the repeat runs, not every such curve was filed as active; the % refers to the signal ratio; note: potency is the fitted concentration of half-maximal effect)
# Procedure, shortened: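 FXR-UAS-bla HEK 293T cells pre-incubated 5 h at 37 °C, then exposed to compounds with chenodeoxycholic acid (50 uM final) for 16 h at 37 °C. Beta-lactamase reporter read by LiveBLAzer B/G FRET substrate fluorescence after 2 h at room temperature.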
# [11] = target: Bile acid receptor (Homo sapiens) (UniProt Q96RI1); assay: qHTS assay to identify small molecule agonists of the farnesoid-X-receptor (FXR) signaling pathway (AID 743220; active = well fitted activation curve with a large enough effect in the signal ratio in the repeat runs, not every such curve was filed as active; the % refers to the signal ratio)
# Procedure, shortened: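 Beta-lactamase reporter under UAS control in GeneBLAzer FXR HEK 293T cells (5000/well) measured with LiveBLAzer FRET substrate after 2 h at room temperature. Compound exposure lasted 16 h at 37C.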
# [12] = qHTS assay to identify small molecule antagonists of the farnesoid-X-receptor (FXR) signaling pathway - cell viability counter screen (AID 743221; active = well fitted cell-killing curve with a large enough effect in the repeat runs, not every such curve was filed as active; note: nearly all actives have a fitted effect of over 50% in size)
# Procedure, shortened: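 In GeneBLAzer FXR-UAS-bla HEK 293T cells stimulated with 50 uM chenodeoxycholic acid (final), compounds acted for 16 h at 37 C. Viability was assessed afterwards by CellTiter-Glo luminescence.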
# [13] = target: Vitamin D3 receptor (Homo sapiens) (UniProt P11473); assay: qHTS assay to identify small molecule antagonists of the vitamin D receptor (VDR) signaling pathway (AID 743223; active = well fitted inhibition curve with a large enough effect in the signal ratio in the repeat runs, not every such curve was filed as active; the % refers to the signal ratio)
# Procedure, shortened: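 Agonist 1alpha,25-dihydroxyvitamin D3 (3 nM in well) was added with each compound to VDR-bla cells preincubated 4 h. Cells stood 16 h at 37C, then FRET substrate 2 h at room temperature; fluorescence intensity recorded.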
# [14] = qHTS assay to identify small molecule agonists of the vitamin D receptor (VDR) signaling pathway - cell viability counter screen (AID 743224); note: nearly all actives have a fitted effect of over 50% in size; note: potency is the fitted concentration of half-maximal effect
# Procedure, shortened: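 VDR-bla cells were preincubated 4 h at 37C/5% CO2, then exposed to compounds for 16 h. After the 2 h room-temperature bla FRET read, CellTiter-Glo was added to the same wells and luminescence read after 30 min.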
# [15] = target: Peroxisome proliferator-activated receptor gamma (Homo sapiens) (UniProt P37231); assay: qHTS assay to identify small molecule agonists of the peroxisome proliferator-activated receptor gamma (PPARg) signaling pathway (AID 743094; active = well fitted activation curve with a large enough effect in the signal ratio in the repeat runs, not every such curve was filed as active; the % refers to the signal ratio)
# Procedure, shortened: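 GeneBLAzer PPARg UAS-bla HEK293H cells carrying a stably integrated beta-lactamase reporter were pre-incubated 5 h at 37C, then exposed to compounds in DMSO for 17 h at 37C; LiveBLAzer B/G FRET substrate was added for 1 h at room temperature and fluorescence read.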
# [16] = qHTS assay to identify small molecule antagonists of the peroxisome proliferator-activated receptor gamma (PPARg) signaling pathway - cell viability counter screen (AID 743194); note: nearly all actives have a fitted effect of over 55% in size
# Procedure, shortened: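 Viability was measured as CellTiter-Glo luminescence in GeneBLAzer PPARg UAS-bla HEK293H cells. These cells had been exposed 17 h at 37 C to compounds together with rosiglitazone at 50 nM final, with the beta-lactamase readout taken in the same wells.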
# [17] = qHTS assay to identify small molecule agonists of the peroxisome proliferator-activated receptor delta (PPARd) signaling pathway - cell viability counter screen (AID 743211); note: nearly all actives have a fitted effect of over 55% in size
# Procedure, shortened: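 Luminescent ATP viability assay (CellTiter-Glo, 30 min RT) in UAS-bla HEK293H cells carrying the PPAR delta reporter construct, 3000 cells/well, after a 17 h compound treatment at 37 C.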
# [18] = qHTS assay to identify small molecule agonists of the farnesoid-X-receptor (FXR) signaling pathway - cell viability counter screen (AID 743218); note: nearly all actives have a fitted effect of over 45% in size
# Procedure, shortened: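 FXR-UAS-bla HEK 293T cells, plated 5 h at 37 C, were exposed to compounds for 16 h at 37 C. CellTiter-Glo was then added to the same wells as the bla readout; luminescence read after 30 min at room temperature.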
# [19] = qHTS assay to identify small molecule that activate the aryl hydrocarbon receptor (AhR) signaling pathway - cell viability counter screen (AID 743086); note: nearly all actives have a fitted effect of over 45% in size; note: potency is the fitted concentration of half-maximal effect
# Procedure, shortened: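 Cytotoxicity counter screen: CellTiter-Fluor signal (30 min, 37 C) in 4000 HepG2 cells/well carrying the DRE-luciferase reporter, following 24 h compound exposure at 37 C.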
# [20] = target: Vitamin D3 receptor (Homo sapiens) (UniProt P11473); assay: qHTS assay to identify small molecule agonists of the vitamin D receptor (VDR) signaling pathway (AID 743222; calls by dose curve)
# Procedure, shortened: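 VDR-bla cells were plated 4 h at 37C/5% CO2, then exposed to compounds in DMSO for 16 h. After LiveBLAzer B/G FRET substrate addition and 2 h at room temperature, beta-lactamase reporter fluorescence was read.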
# Chain of Bile acid receptor (Homo sapiens) (Q96RI1 whole entry, looked up): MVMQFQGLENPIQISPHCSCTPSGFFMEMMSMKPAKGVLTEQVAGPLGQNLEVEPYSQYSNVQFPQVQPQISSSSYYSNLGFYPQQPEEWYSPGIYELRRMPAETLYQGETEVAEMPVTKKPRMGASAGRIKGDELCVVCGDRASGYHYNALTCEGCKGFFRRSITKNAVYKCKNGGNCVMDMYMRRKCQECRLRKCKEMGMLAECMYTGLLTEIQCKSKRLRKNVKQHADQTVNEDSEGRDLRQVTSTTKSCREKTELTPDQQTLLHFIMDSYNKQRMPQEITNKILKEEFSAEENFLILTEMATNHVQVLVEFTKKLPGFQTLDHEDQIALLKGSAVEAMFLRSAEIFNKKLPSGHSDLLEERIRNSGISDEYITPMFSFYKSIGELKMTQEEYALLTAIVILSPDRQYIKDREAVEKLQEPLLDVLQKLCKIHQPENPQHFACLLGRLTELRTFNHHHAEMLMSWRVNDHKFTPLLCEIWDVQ
# Chain of Peroxisome proliferator-activated receptor delta (Homo sapiens) (Q03181 whole entry, looked up): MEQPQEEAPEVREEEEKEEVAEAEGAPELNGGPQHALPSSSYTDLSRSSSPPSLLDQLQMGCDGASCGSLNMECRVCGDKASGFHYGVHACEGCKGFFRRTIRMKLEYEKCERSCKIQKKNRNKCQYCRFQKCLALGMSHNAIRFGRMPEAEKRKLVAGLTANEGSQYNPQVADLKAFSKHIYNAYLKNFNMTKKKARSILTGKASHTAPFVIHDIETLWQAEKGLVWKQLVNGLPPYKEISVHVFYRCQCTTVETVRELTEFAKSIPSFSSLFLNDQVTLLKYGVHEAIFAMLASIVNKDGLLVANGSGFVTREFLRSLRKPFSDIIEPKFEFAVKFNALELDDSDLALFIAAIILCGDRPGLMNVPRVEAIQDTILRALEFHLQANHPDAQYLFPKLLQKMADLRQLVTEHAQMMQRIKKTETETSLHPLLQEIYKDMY
# Chain of Peroxisome proliferator-activated receptor gamma (Homo sapiens) (P37231 whole entry, looked up): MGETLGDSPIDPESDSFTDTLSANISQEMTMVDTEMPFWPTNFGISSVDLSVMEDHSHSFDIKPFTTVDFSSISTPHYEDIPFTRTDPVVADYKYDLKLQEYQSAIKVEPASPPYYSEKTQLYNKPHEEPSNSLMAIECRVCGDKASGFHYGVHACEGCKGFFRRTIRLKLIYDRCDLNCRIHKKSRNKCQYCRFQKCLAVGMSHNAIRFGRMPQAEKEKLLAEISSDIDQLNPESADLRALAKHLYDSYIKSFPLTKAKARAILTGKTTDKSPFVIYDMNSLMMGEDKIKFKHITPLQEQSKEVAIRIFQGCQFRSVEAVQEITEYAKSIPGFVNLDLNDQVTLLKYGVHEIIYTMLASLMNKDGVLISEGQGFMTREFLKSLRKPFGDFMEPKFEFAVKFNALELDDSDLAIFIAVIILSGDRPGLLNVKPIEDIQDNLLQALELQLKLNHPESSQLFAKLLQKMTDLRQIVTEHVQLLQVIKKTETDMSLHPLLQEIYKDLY
# Chain of Vitamin D3 receptor (Homo sapiens) (P11473 whole entry, looked up): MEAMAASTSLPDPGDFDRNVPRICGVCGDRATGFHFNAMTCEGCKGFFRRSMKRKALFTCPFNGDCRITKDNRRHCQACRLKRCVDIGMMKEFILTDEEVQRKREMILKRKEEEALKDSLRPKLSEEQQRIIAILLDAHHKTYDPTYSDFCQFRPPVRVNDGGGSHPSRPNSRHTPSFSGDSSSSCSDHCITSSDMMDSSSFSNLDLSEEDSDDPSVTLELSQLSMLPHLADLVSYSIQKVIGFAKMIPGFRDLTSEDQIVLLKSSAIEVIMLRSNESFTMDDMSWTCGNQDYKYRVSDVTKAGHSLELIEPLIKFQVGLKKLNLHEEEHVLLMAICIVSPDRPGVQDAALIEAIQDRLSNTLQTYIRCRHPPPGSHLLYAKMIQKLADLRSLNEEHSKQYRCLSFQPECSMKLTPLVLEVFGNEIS
# Chain of Aryl hydrocarbon receptor (Homo sapiens) (P35869 whole entry, looked up): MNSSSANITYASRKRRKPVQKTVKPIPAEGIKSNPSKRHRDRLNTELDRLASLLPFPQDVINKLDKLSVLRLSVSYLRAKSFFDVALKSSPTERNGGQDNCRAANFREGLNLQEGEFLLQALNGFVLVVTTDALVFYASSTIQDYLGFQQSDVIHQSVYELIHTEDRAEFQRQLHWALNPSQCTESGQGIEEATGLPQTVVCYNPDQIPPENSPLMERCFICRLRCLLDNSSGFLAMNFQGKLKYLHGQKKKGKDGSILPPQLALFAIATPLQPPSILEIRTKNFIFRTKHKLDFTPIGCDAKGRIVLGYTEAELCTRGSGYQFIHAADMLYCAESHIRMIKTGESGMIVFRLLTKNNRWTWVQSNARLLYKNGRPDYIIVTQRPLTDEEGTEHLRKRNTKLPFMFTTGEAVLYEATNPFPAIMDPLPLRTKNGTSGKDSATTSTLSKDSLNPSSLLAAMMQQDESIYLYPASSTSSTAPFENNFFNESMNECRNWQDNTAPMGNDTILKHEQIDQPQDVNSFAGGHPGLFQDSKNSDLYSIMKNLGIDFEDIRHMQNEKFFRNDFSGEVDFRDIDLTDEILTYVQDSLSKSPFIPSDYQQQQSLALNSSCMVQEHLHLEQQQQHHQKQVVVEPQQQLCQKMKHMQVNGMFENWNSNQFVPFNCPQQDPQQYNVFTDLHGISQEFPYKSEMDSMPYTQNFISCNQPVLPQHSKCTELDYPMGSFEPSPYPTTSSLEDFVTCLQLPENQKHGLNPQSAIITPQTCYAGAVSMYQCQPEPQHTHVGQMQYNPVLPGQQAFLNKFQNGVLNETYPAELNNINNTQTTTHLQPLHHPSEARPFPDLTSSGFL
SMILES,Potency [1],Potency [2],Potency [3],Potency [4],Potency [5],Potency [6],Potency [7],Potency [8],Potency [9],Potency [10],Potency [11],Potency [12],outcome [13],Potency [14],Potency [15],Potency [16],Potency [17],Potency [18],Potency [19],Potency [20]
CN(C)C(=O)NC1(c2ccccc2)CCN(CC[C@@]2(c3ccc(F)c(F)c3)CN(C(=O)c3ccccc3)CCO2)CC1,inactive,inactive,inactive,inactive,inactive,inactive,inactive,inactive,inactive,inactive,inactive,inactive,inactive,inactive,–,–,–,–,–,–
CCCCC(=O)OCC(=O)[C@H]1[C@H](C)C[C@H]2[C@@H]3C[C@H](F)C4=CC(=O)C=C[C@]4(C)[C@@]3(F)[C@@H](O)C[C@@]21C,inactive,–,inactive,inactive,inactive,–,–,inactive,–,–,–,inactive,inactive,inactive,inactive,inactive,inactive,inactive,–,–
C[N+]1(C)CCC(OC(=O)C(O)(c2ccccc2)C2CCCC2)C1 (stereo unspecified),–,–,–,inactive,inactive,inactive,inactive,inactive,–,–,–,inactive,inactive,inactive,inactive,inactive,inactive,inactive,inactive,inactive
CCOc1ccc(N=Nc2ccc(/C=C/c3ccc(N=Nc4ccc(OCC)cc4)cc3S(=O)(=O)O)c(S(=O)(=O)O)c2)cc1,–,inactive,–,inactive,inactive,inactive,inactive,inactive,inactive,–,–,inactive,–,inactive,inactive,inactive,inactive,inactive,19 µM (active),inactive
CCOC(=O)Cc1cccc2ccccc12,–,inactive,inactive,inactive,inactive,–,–,–,–,–,–,inactive,–,inactive,inactive,–,inactive,inactive,inactive,inactive
CCCCC/C=C\C/C=C\CCCCCCCC(=O)NC(C)c1ccccc1 (stereo unspecified),–,–,29.8 µM (active),inactive,inactive,–,–,–,inactive,–,–,inactive,–,inactive,inactive,inactive,–,inactive,inactive,–
COc1ccc(-c2nc3ccc(C4=NNC(=O)CC4C)cc3[nH]2)cc1 (stereo unspecified),–,–,inactive,inactive,inactive,inactive,inactive,–,–,29.8 µM (active),inactive,inactive,–,inactive,inactive,inactive,–,–,inactive,inactive
CCCCCCCCCCCCN1CCCCCC1=O,–,inactive,–,inactive,–,–,inactive,inactive,–,inactive,inactive,–,–,30.9 µM (active),inactive,inactive,inactive,inactive,inactive,–
C=CCOc1ccccc1OCC(O)CNC(C)C (stereo unspecified),–,–,inactive,inactive,inactive,–,inactive,inactive,inactive,inactive,inactive,inactive,–,inactive,inactive,inactive,inactive,–,inactive,inactive
